PLK1 PBD block: blocks phosphopeptide binding to human PLK1 polo-box domain; P53350; Potency, µM, without a hit: max response, negative = inhibition, most hits filed as inhibitors; AID 720504; actives 2.8% (n = 360,000); Plk1 PBD binding of FITC phosphopeptide, fluorescence polarization; also: series mostly up to about 57 µM; % is scaled to controls: 0 for no effect and ±100 for the full control effect; nearly all actives have a fitted effect of over 65% in size
BAZ2B inh: inhibitors of human BAZ2B bromodomain. AID 504333. actives 4.4% (n = 360,000). Q9UIF8. AlphaScreen BAZ2B-H3K14Ac peptide displacement. Potency, µM (titrated, usually from 114 µM), for the others: at the highest dose activity change, negative = inhibition, usual class: inhibitors; also: % is scaled to controls: 0 for no effect and ±100 for the full control effect; nearly all actives have a fitted effect of over 60% in size
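Multi-concentration screen (max 110 uM) measuring displacement of acetylated histone H3 peptide from BAZ2B by AlphaScreen, using 50 nM protein, 50 nM peptide and 10 ug/mL streptavidin donor plus Ni-chelate acceptor beads.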
12-LOX inh: inhibitors of human 12S-lipoxygenase ALOX12; P18054; purified 12hLO, xylenol orange hydroperoxide absorbance; Potency, µM (series often up to 108 µM), for inactives: at the top dose activity change, negative = inhibition, hits mostly inhibitors; AID 1671190; actives 1.1% (n = 580,000); also: % is scaled to controls: 0 for no effect and ±100 for the full control effect
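Purified human 12hLO (150 nM final) in 25 mM Hepes, 0.01% Triton X-100, pH 7.0 was preincubated 15 min at room temperature with compound. Then 40 uM arachidonic acid was added, 30 min. Hydroperoxide was read by Fe-XO absorbance ratio 573/405 nm.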
HP1b chromo inh: blocks HP1-beta chromodomain binding to methylated histone tails; P83916; AlphaScreen HP1-beta / biotin-H3K9me3 peptide binding; Potency, µM (doses to about 114 µM), inactives show at the top dose activity change, negative = inhibition, usual class: inhibitors; actives 0.56% (n = 390,000); AID 540317; also: nearly all actives have a fitted effect of over 70% in size
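HP1-beta protein (50 nM final) preincubated 30 min at room temperature with biotinylated H3(1-18)K9me3 peptide (50 nM) in PBS pH 7.4, 0.01% Tween-20, then compound added for 30 min. AlphaScreen streptavidin donor/nickel chelate acceptor beads (10 ug/mL final), 30 min dark, luminescence read.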
G9a inh: inhibitors of human histone lysine methyltransferase G9a; Potency, µM (top dose mostly 102 µM), without a hit: at the highest dose activity, negative = inhibition, actives largely listed as inhibitors; Q96KQ7; G9a H3K9 monomethylation, AlphaScreen, 2 h; actives 8.8% (n = 350,000); AID 504332; also: % is scaled to controls: 0 for no effect and ±100 for the full control effect; nearly all actives have a fitted effect of over 75% in size
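Step 1: enzyme (final 20 nM) with compound, 15 min RT. Step 2: substrate peptide 500 nM and SAM 20 uM, 2 h RT. Step 3: anti-H3K9me1 antibody and AlphaScreen beads, 10 min, then plate read.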
JMJD2A Tudor inh: JMJD2A Tudor domain (human) inhibition; Potency, µM (doses to about 114 µM), for the others: at the top dose activity change, negative = inhibition, hits mostly inhibitors; AID 504339; AlphaScreen JMJD2A-Tudor / H3K4me3 peptide binding; actives 4.4% (n = 390,000); O75164; also: % is scaled to controls: 0 for no effect and ±100 for the full control effect; nearly all actives have a fitted effect of over 50% in size
* hit, by the source's call; [ ] = dose if it differs, or a comment. This is a sample that favours compounds with a hit; in the whole collection about 9% have one here. Calls follow the shape of the dose curve; as a rule, active = well fitted curve in the direction sought with a large enough effect; inconclusive = small, poorly fitted or top-dose-only effect, or another doubt; inactive = no such curve, though single readings can be large; an effect the other way counts as inactive or inconclusive. Potency is read from the fitted curve at half-maximal effect.

What do the screens show for `COC(=O)c1ccc(NC(=O)C(=O)N2CCN(C(=S)Nc3ccc(OC)cc3)CC2)cc1`?
PLK1 PBD block: -24.8%; BAZ2B inh: 5.9%; 12-LOX inh: -17.1%; HP1b chromo inh: 45.6%; G9a inh: 2.8%[59 µM]; JMJD2A Tudor inh: -2.1%

What do the screens show for `CC(=O)C1=C(O)C(=CC=Cc2ccccc2)OC1=O`?
PLK1 PBD block: -19.5%; 12-LOX inh: 15.8µM*

What do the screens show for `Nc1ccccc1NC1=CC(=O)CC(c2ccco2)C1` (configuration not stated)?
PLK1 PBD block: -3.4%; BAZ2B inh: -2.0%; 12-LOX inh: 492.1%; HP1b chromo inh: 3.0%; G9a inh: 10µM*; JMJD2A Tudor inh: -26.0%

Results for C=CCn1cn[nH]c1=S ?
PLK1 PBD block: -26.7%; BAZ2B inh: inconclusive; 12-LOX inh: -0.8%; HP1b chromo inh: 43.0%; G9a inh: 12.6µM*; JMJD2A Tudor inh: inconclusive

What do the screens show for `CC1CCC(NC(=O)c2cc(C3CC3)nc3ccccc23)CC1` (configuration not stated)?
12-LOX inh: 59.4%

How did CCOC(=O)N1CCN(c2nc(=S)n(-c3ccccc3)c(C)c2C(C)=O)CC1 do in these assays?
PLK1 PBD block: -15.4%; BAZ2B inh: -2.7%; 12-LOX inh: 31.6µM*; HP1b chromo inh: 33.5%; G9a inh: inconclusive; JMJD2A Tudor inh: -26.9%

What do the screens show for `CCOC(=O)c1c(-c2ccccc2)csc1NC(=O)c1nc(S(=O)(=O)CC)ncc1Cl`?
BAZ2B inh: inconclusive; 12-LOX inh: -10.8%; HP1b chromo inh: inconclusive; G9a inh: inconclusive; JMJD2A Tudor inh: inconclusive

What do the screens show for `N#Cc1nc(-c2ccco2)oc1N1CCN(Cc2ccccc2)CC1`?
PLK1 PBD block: -2.6%; BAZ2B inh: 50.1µM*; 12-LOX inh: inconclusive; HP1b chromo inh: -24.4%; G9a inh: inconclusive; JMJD2A Tudor inh: inconclusive

What do the screens show for `CCNc1nc(NCC)n2c(SCC(=O)Nc3ccc(Br)cc3F)nnc2n1`?
PLK1 PBD block: 13.4µM*; BAZ2B inh: inconclusive; 12-LOX inh: inconclusive; HP1b chromo inh: inconclusive; G9a inh: 7.08µM*; JMJD2A Tudor inh: inconclusive

How did O=C(Oc1cccc2cccnc12)c1ccc(N2C(=O)C3C4CCC(C4)C3C2=O)cc1 (configuration not stated) do in these assays?
PLK1 PBD block: -5.8%; BAZ2B inh: 50.1µM*; 12-LOX inh: -17.4%; HP1b chromo inh: 16.5%; G9a inh: -6.0%; JMJD2A Tudor inh: inconclusive

What do the screens show for `Cc1c(CN(C)C)c2c(n1Cc1ccccc1)C(=O)c1ccccc1-2`?
PLK1 PBD block: 0.5%; BAZ2B inh: 50.1µM*; 12-LOX inh: -14.1%; HP1b chromo inh: inconclusive; G9a inh: inconclusive; JMJD2A Tudor inh: 50.1µM*

Results for CC(NC(=O)c1ccco1)C(c1cccs1)N1CCN(c2ccccc2)CC1 (configuration not stated) ?
PLK1 PBD block: -6.0%; BAZ2B inh: inconclusive; 12-LOX inh: 0.7%; HP1b chromo inh: 11.7%; G9a inh: inconclusive; JMJD2A Tudor inh: inconclusive

How did O=C1CCC(C(=O)Nc2cccc(Oc3ccccc3)c2)=NN1 do in these assays?
PLK1 PBD block: -7.0%; BAZ2B inh: -14.6%; 12-LOX inh: -12.4%; HP1b chromo inh: 4.2%; G9a inh: 3.5%; JMJD2A Tudor inh: -19.0%

Results for Cc1ccc(OCC(=O)Nc2cc(NC(=O)COc3ccc(C)cc3)cc(C(=O)O)c2)cc1 ?
PLK1 PBD block: -2.7%; BAZ2B inh: -2.2%; 12-LOX inh: -13.4%; HP1b chromo inh: 15.4%; G9a inh: inconclusive; JMJD2A Tudor inh: -5.6%

Results for CC(C)c1ccc(N=C2NN=C(c3cccs3)CS2)cc1 ?
PLK1 PBD block: -4.8%; BAZ2B inh: inconclusive; 12-LOX inh: -19.1%; HP1b chromo inh: -15.1%; G9a inh: -4.0%; JMJD2A Tudor inh: -33.2%

Results for CCCCCCCCCCCCCCCCCC(=O)OCC(C)O (configuration not stated) ?
G9a inh: 25.1µM*

Results for Fc1ccc(CN2CCN(C(c3ccccc3)c3ccccc3)CC2)cc1 ?
PLK1 PBD block: -7.9%; BAZ2B inh: 50.1µM*; 12-LOX inh: -28.6%; HP1b chromo inh: inconclusive; G9a inh: 31.6µM*; JMJD2A Tudor inh: 22.4µM*

Results for Cc1ccc(SCCOCCN2CCc3ccccc3C2)cc1 ?
PLK1 PBD block: -4.6%; BAZ2B inh: -37.0%; 12-LOX inh: inconclusive; HP1b chromo inh: inconclusive; G9a inh: inconclusive; JMJD2A Tudor inh: 39.8µM*

How did COC(=O)[C@@H]1Cc2ncn(C)c2CN1S(=O)(=O)c1ccc(F)cc1 do in these assays?
12-LOX inh: 56.2µM*

Results for COc1cccc(C(=O)OC(C)CN2CCCC2)c1 (configuration not stated) ?
PLK1 PBD block: 0.0%; BAZ2B inh: -2.1%; 12-LOX inh: 0.0%; HP1b chromo inh: 16.2%; G9a inh: 8.7%[59 µM]; JMJD2A Tudor inh: 16.2%

How did CCCCCCNC(=O)c1c[nH]c2ccc(S(=O)(=O)N(C)c3ccc(C(C)C)cc3)cc2c1=O do in these assays?
BAZ2B inh: 0.6%; 12-LOX inh: inconclusive; HP1b chromo inh: 35.0%; G9a inh: -5.2%[59 µM]; JMJD2A Tudor inh: inconclusive

Results for Nc1nnc(-c2ccc(Cl)c([N+](=O)[O-])c2)s1 ?
PLK1 PBD block: -24.6%; BAZ2B inh: -20.1%; 12-LOX inh: -14.2%; HP1b chromo inh: 2.1%; G9a inh: 44.7µM*; JMJD2A Tudor inh: -21.0%

How did O=C1CC(c2ccc3c(c2)OCCO3)Oc2ccccc21 (configuration not stated) do in these assays?
PLK1 PBD block: 8.44µM*; BAZ2B inh: -10.5%; 12-LOX inh: 0.4%; HP1b chromo inh: 29.6%; G9a inh: 33.0%; JMJD2A Tudor inh: -23.6%

What do the screens show for `CCOC(=O)/C(=C\c1cccc(O)c1)c1nc2sc(C)c(C)c2c(=O)[nH]1`?
PLK1 PBD block: 4.74µM*; BAZ2B inh: -27.9%; 12-LOX inh: inconclusive; HP1b chromo inh: 28.2µM*; G9a inh: 3.16µM*; JMJD2A Tudor inh: 56.2µM*

What do the screens show for `O=C(Cn1cnc2sc(-c3ccccc3)cc2c1=O)NCc1ccccc1`?
PLK1 PBD block: -7.3%; BAZ2B inh: 13.7%; 12-LOX inh: 24.5%; HP1b chromo inh: 4.9%; G9a inh: inconclusive; JMJD2A Tudor inh: -25.0%

Results for Cc1c(C(=O)Nc2ccccc2[N+](=O)[O-])csc1-c1ccccc1 ?
PLK1 PBD block: 0.7%; BAZ2B inh: 11.2µM*; 12-LOX inh: -27.3%; HP1b chromo inh: 28.2µM*; G9a inh: 25.1µM*; JMJD2A Tudor inh: inconclusive

High-throughput results (PubChem)
